# Screening results: PubChem BioAssay, National Center for Advancing Translational Sciences (NCATS)
# Shown are actives, neighbours in structure and some others; about 3.7% of the full set was active somewhere.
# Sm TGR inh: blocks Schistosoma mansoni thioredoxin glutathione reductase | Potency, µM (titrated, usually from 114 µM), without a hit: top-dose activity change, negative = inhibition, most hits filed as inhibitors | purified TGR, DTNB reduction, TNB absorbance 405 nm | Q962Y6 | 3% of 360,000 active | AID 485364; also: nearly all actives have a fitted effect of over 60% in size
#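 Kinetic colorimetric format: TGR-catalysed, NADPH-driven DTNB reduction monitored via TNB absorbance. Enzyme dispensed at 20 nM; compound exposure 15 min at room temperature before reaction start.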
# Tb PYK inh: inhibitors of Trypanosoma brucei pyruvate kinase; Q57TT1; TbPYK enzyme, Kinase-Glo Plus ATP luminescence, 45 min; Potency, µM (titrated, usually from 76.8 µM), inactives show at the highest dose activity, negative = inhibition, hits mostly inhibitors; 0.12% of 410,000 active; AID 624173; also: nearly all actives have a fitted effect of over 50% in size
#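 In this concentration-response screen, enzyme-free wells defined baseline while DMSO plates tracked drift. Each reaction combined TbPYK, substrate, compound and 130 uM ADP for 45 min at room temperature. Kinase-Glo Plus luminescence gave the signal.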
# FMDV inh: blocks foot and mouth disease virus | AID 1159524 | Potency, µM (series often up to 57.9 µM), without a hit: at the top dose activity change, negative = inhibition, actives largely listed as inhibitors | 1.2% of 410,000 active | FMDV antiviral cell-based qHTS; calls by dose curve; tested in HEK293T cells; also: read-out not given here; nearly all actives have a fitted effect of over 45% in size
# RE007 growth inh: less growth of the S. pombe RE007 Vpr strain; S. pombe RE007 Vpr strain, BacTiter-Glo ATP luminescence, 24 h; Potency, µM (top dose mostly 92.2 µM), for the others: at the highest dose activity change, negative = less growth, hits mostly inhibitors; 0.21% of 360,000 active; active = well fitted falling curve with a large enough effect; inconclusive = small, poorly fitted or top-dose-only effect; inactive = no such curve, though single readings can be large or run the other way; also: nearly all actives have a fitted effect of over 50% in size
#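 Fission yeast RE007 carrying one integrated HIV-1 vpr copy, seeded at OD 0.01 in PMG+AL medium with 23 nL pinned compound. Grown 24 h at 30 degrees; viability read by BacTiter-Glo luminescence after 5 min.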
# * hit, by the source's call; ? = inconclusive; · = not tested or not shown; ! = a repeat was not active; [ ] = dose if it differs, or a comment. Unless noted, calls follow the shape of the dose curve; as a rule, active = well fitted curve in the direction sought with a large enough effect; inconclusive = small, poorly fitted or top-dose-only effect, or another doubt; inactive = no such curve, though single readings can be large; an effect the other way counts as inactive or inconclusive. % is scaled to controls: 0 for no effect and ±100 for the full control effect; potency is read from the fitted curve at half-maximal effect.
SMILES,Sm TGR inh,Tb PYK inh,FMDV inh,RE007 growth inh
Cn1c(=O)[nH]c(=O)c2c1nc(SCCC(=O)O)n2Cc1cccc(Br)c1,-3.0%,-28.5%,-10.6%,9.0%
CC/C(=C\c1oc2cc3ccccc3cc2[n+]1CC)Nc1ccccc1,20µM*,3.4%,22.4µM*,4.0%
Cc1oc(-c2ccccc2)nc1Cn1c(=O)cc(-c2ccccc2)c2c(C)nn(C)c21,-6.6%,2.9%,-29.3%,·
COc1cc(CN2CCc3nc(N4CCN(c5ncccn5)CC4)ncc3C2)cc(OC)c1OC,?,0.1%,28.2µM*,·
CCOc1ccc(N2C(=O)CC(Sc3ncccn3)C2=O)cc1 (centres undefined),?,1.2%,10.3%,-19.0%
O=C(C=Cc1ccccc1F)c1ccccc1,·,-7.7%,17.3%,?
COc1cc(NC(=O)CCc2c(C)nn(-c3ccc4nnc(C)n4n3)c2C)cc(OC)c1OC,1.7%,0.0%,-12.9%,·
COc1ccc(S(=O)(=O)c2c(C)c(NS(=O)(=O)c3ccccc3)cc(C)c2O)cc1,-18.1%,-6.6%,1.9%,-2.5%
Cc1ncsc1C(=O)N1CCCC(C(=O)c2ccc3ccccc3c2)C1 (centres undefined),-23.8%,0.1%,28.2µM*,-6.9%
CC(=O)c1ccc(N2CCN(S(=O)(=O)c3ccc(-c4cnc(C5CC5)o4)cc3)CC2)cc1,6.8%,3.8%,31.6µM*!,19.9%
O=S(=O)(c1ccc(F)cc1)N1CCCNCC1,-35.3%,3.6%,-20.4%,-14.4%
O=C(Nc1c2c(nn1-c1ccc(F)cc1)CS(=O)(=O)C2)c1ccc(Br)o1,-4.0%,0.5%,-5.0%,1.8%
Cc1cc(C)c(C(=O)NCc2nc(-c3cccc(NC(=O)C4CCCN(C)C4)c3)oc2C)[nH]1 (centres undefined),·,·,-6.4%,·
O=C(NCC(c1ccco1)S(=O)(=O)c1cccs1)c1c(F)cccc1F (centres undefined),0.708µM*,-0.3%,8.8%,·
N#Cc1cn(-c2ccccc2)nc1-c1ccco1,44.7µM*,·,18.5%,1.0%[3.69 µM]
O=C1c2oc3ccc(Cl)cc3c(=O)c2C(c2ccco2)N1CCN1CCOCC1 (centres undefined),35.5µM*,-1.1%,-13.4%,-8.0%
C[C@]12C=CC(=O)C=C1CCC1C2C(O)C[C@]2(C)C1CC[C@]2(O)C(=O)CO (some centres undefined),·,-12.4%,·,·
Cc1cc(C)cc(NC(=O)CN(c2cc(C(F)(F)F)ccc2Cl)S(=O)(=O)c2ccccc2)c1,1.2%,5.7%,-18.4%,·
O=C1OC(c2cccs2)=N/C1=C\c1ccc(-c2ccccc2Cl)o1,?,3.3%,-13.7%,-6.6%
O=C(/C=C/c1c(F)cccc1Cl)Nc1ncccn1,-8.8%,-13.8%,23.3%,8.6%
CCOc1ccc(C2C(C(N)=O)=C(C)Nc3nc(SCc4ccccc4)nn32)cc1 (centres undefined),0.9%,-3.9%,0.7%,·
CCc1ccc(-n2c(CCC(=O)O)ccc2-c2cccs2)cc1,3.55µM*,-29.4%,13.1%,·
O=C1c2ccc([N+](=O)[O-])cc2S(=O)(=O)N1Cc1ccccc1,17.8µM*,1.7%,-13.3%,?
COc1ccc(NC(=O)/C=C/c2cccc(F)c2)cn1,-1.2%,2.5%,-22.1%,-20.6%
CC(=O)NC(c1ccco1)c1cc(Cl)c2cccnc2c1O (centres undefined),-20.5%,-2.6%,-11.1%,·
SMILES,Sm TGR inh,Tb PYK inh,FMDV inh,RE007 growth inh
C#CCNC(=O)C1=C[C@H](c2ccc(Br)cc2)C[C@H](OCCCCO)O1,15.8µM*,0.2%,-19.6%,-4.0%
COc1ccc(C)cc1C(=O)CCC(=O)Nc1ccccc1N1CCOCC1,22.4µM*,1.1%,0.0%,-0.7%
COC(=O)C1=C(C(=O)OC)C2C(C)=CC(C)=CN2C(C(=O)OC)=C1C(=O)OC (centres undefined),39.8µM*,0.0%,-7.7%,-7.0%
CN(C)c1ccc(/C=N/Nc2nncc3ccccc23)cc1,?,-11.9%,7.94µM*,-7.6%
O=C(CSc1ccc(-c2ccccc2)nn1)NC1CCCCC1,-22.0%,-20.2%,-10.7%,-11.8%
CCOC(=O)c1ccc(N2C(=O)CC(Sc3nnc(C)s3)C2=O)cc1 (centres undefined),4.47µM*,?,0.3%,20µM*
Cc1nn(-c2ccc(F)cc2)c(C)c1CNC(=O)c1ccc(-n2cc(NC(=O)c3ccoc3)cn2)cc1,·,·,-10.0%,·
CCCCNC(=O)CSc1nc2cc3c(cc2c(=O)n1CCCC(=O)NCc1ccc2c(c1)OCO2)OCO3,-1.5%,-9.4%,-1.5%,·
CC[N+](C)(CC)CCCCOc1ccc2c(c1)C(=O)c1cc(OCCCC[N+](C)(CC)CC)ccc1-2,5.62µM*,?,-15.7%,?
CN(C)c1ccc(CNC(=O)C2CCN(S(=O)(=O)c3ccc4[nH]c(=O)ccc4c3)CC2)cc1,-1.8%,-7.4%,-5.8%,·
C#CCNC(=O)C1=C[C@H](c2ccc(Br)cc2)C[C@H](OCc2ccc(CO)cc2)O1,?,0.9%,-11.3%,0.3%
Cn1c(-c2cccc(OCc3ccccc3)c2)nc2c1c(=O)[nH]c(=O)n2Cc1ccccc1,-12.3%,-0.1%,35.5µM*,-27.5%
CC(=O)c1ccc(S(=O)(=O)N2CCN(CCOc3ccc(Br)cc3)CC2)cc1,-18.8%,2.0%,17.8µM*,?
CCC(C)NC(=O)Cn1c(=O)n(CCCCCC(=O)NCc2ccccc2Cl)c(=O)c2sccc21 (centres undefined),-10.7%,1.2%,-7.3%,·
CCOC(=O)c1sc2nc(CC(=O)OC)nc(NCc3ccco3)c2c1C,44.7µM*,-5.0%,?,8.7%
COc1ccc(NC(=O)/C=C/c2ccco2)cn1,8.91µM*,-1.2%,31.5%,2.4%
Cc1cc(C)cc(NC(=O)CCc2nnc3n(C)c(=O)c4sccc4n23)c1,13.0%,-2.4%,-19.4%,·
O=C(CSc1ccc(-c2ccccc2)nn1)NC1CCCC1,-24.4%,-7.1%,0.0%,-8.1%
CCCCCCCCSC1=CC(=O)C(OC)=C(OC)C1=O,·,14.1µM*,17.8µM*,-7.8%
CCOc1ccc(CN2CCc3nc(N4CCN(c5ccccn5)CC4)ncc3C2)cc1OC,-17.5%,0.5%,12.6µM*,·
CCOc1ccc(NC(=O)Cn2c(=O)n(CCCCCC(=O)NCc3ccccc3)c(=O)c3sccc32)cc1,8.9%,-7.6%,-24.5%,·
CCn1nc(C)cc1-c1nnc(SCC(=O)Nc2ccccc2)n1CCCOC,4.9%,-1.1%,-2.9%,-12.1%
Cc1ccnc(SC2CC(=O)N(c3ccc(Br)cc3)C2=O)n1 (centres undefined),50.1µM*,0.9%,-2.5%,35.7%
CC1(C)CC(NC(=O)c2coc(=O)c(Br)c2)CC(C)(C)N1,-25.6%,-2.2%,31.6µM*,-1.8%
Cc1cccc(NC(=O)CCc2ccc(N3C(N)=NC(N)=NC3(C)C)cc2)c1,·,-4.2%,-21.0%,16.3%
Cc1cc(C(=O)NCc2nc(-c3cccc(NC(=O)c4cc(C)oc4C)c3)oc2C)nc(C)n1,·,·,-20.6%,·
C/C(=N/NS(=O)(=O)c1ccc(Cl)cc1)c1ccncc1,28.2µM*,-5.1%,7.5%,1.4%
CC(=O)c1ccc(-c2ccc3c4c(ccc3c2)OC(CNC(=O)[C@@H]2CCCN2C(C)=O)C4)s1 (some centres undefined),·,·,19.2%,·
CSc1cccc(NC(=S)N2CCC(N(C)C3CCCCCC3)CC2)c1,50.1µM*,4.2%,0.4%,-5.2%
